Data: PubChem BioAssay AID739 (SRMLSC, 2007)
The whole screen tested about 98,000 compounds, of which about 880 (0.9%) were called active. Only a selection was taken, and actives are over-represented in it overall. A number with no mark means an inactive call. Cut-off read from the data, not from the text of the source: active = inhibition above about 30%; inactive = the rest.

test: phenotypic screen on post-Golgi transport, primary screen (AID 739); conditions: post-Golgi transport phenotypic cell assay; at 10 µM; stronger effect = higher value;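 note: yeast cells grown in 1536-well plates; yeast grown about 18 h at 30C before absorbance read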

Compound	inhibition
COc1ccc2c(c1)CCc1c(C(=O)N3CCCC3)noc1-2	-1.12%
Cn1ccs/c1=N\S(=O)(=O)c1ccc(C(C)(C)C)cc1	-6.14%
O=C(Nc1ccc(Cl)cc1)c1cc2nc(C3CC3)cc(C(F)(F)F)n2n1	12%
Cn1nc([N+](=O)[O-])nc1Sc1ccc(C(C)(C)C)cc1	0.31%
O=C(NCC1CCCO1)c1ccc2ccccc2n1 (configuration not stated)	-3.36%
Cc1nn(CC(=O)Nc2nc3ccccc3s2)c(C)c1[N+](=O)[O-]	-1.92%
C=C(C)COc1ccc(-c2n[nH]c(C)c2-c2ccccc2OC)c(O)c1	-7.36%
O=C(CNC(=O)c1ccc(Cl)cc1Cl)NCC(=O)Nc1ccccc1N1CCOCC1	-6.67%
O=C(NC1CCCCC1)C1CCCN(S(=O)(=O)c2cccs2)C1 (configuration not stated)	-9.88%
CCN1CCN(c2c(Cl)cccc2NC(=O)c2ccc(Br)o2)CC1	30.4% (active)
CCc1c(C)sc(NC(=O)c2ccc(Br)o2)c1C(=O)OC	2.81%
Cc1cccc(NC(=O)CSc2nnc(-c3ccco3)o2)c1	-0.81%
N/C(=N\OC(=O)Nc1ccc(Cl)c(Cl)c1)c1ncc(C(F)(F)F)cc1Cl	3.3%
O=C1c2ccccc2C(=O)N1CCC(c1ccccc1)c1ccco1 (configuration not stated)	-1.67%
CCOc1ccc(N(CC(=O)NC2CCCCCC2)S(=O)(=O)c2c(C)[nH]c(=O)[nH]c2=O)cc1	-2.87%
Cc1nc2cc(NC(=O)CSc3nc4c(C)cccc4cc3C#N)ccc2s1	-0.17%
COc1c(C)cccc1C(=O)Nc1cc(Cl)ccc1N1CCOCC1	64.3% (active)
CCN(CC)CCCNC(=O)CCc1ccccc1	3.7%
COc1ccc(-c2csc3nc(-c4ccccc4F)oc(=O)c23)cc1OC	6.4%
CCOC(=O)N1CCC(Nc2c(NCCCN3CCN(CC)CC3)c(=O)c2=O)CC1	-3.44%
CCOc1ccc(NC(=O)CCS(=O)(=O)c2cccc3nsnc23)cc1	-1.86%
Cc1ccc(NC(=O)COc2ccc(-n3ccnc3)cc2)cc1Cl	48.8% (active)
O=C(Nc1cccc(Cl)c1)Nc1nnc(-c2ccccc2)o1	-5.96%
c1ccc2[nH]c(-c3nc4ccccc4[nH]3)nc2c1	30.1% (active)
CCn1c2ccccc2c2cc(NC(=S)N3CCOCC3)ccc21	8.17%

Compound	inhibition
Cc1ccccc1OCC(=O)Nc1ccc(N2CCN(C(=O)C(C)C)CC2)c(Cl)c1	-4.22%
CC(C)C(NS(=O)(=O)c1cccs1)C(=O)Nc1nc(C(C)(C)C)cs1 (configuration not stated)	7.03%
CCCCN=C1N/C(=C\c2ccco2)C(=O)N1c1ccccc1	1.56%
CCCCOc1ccc(C(=O)NCc2ccncc2)cc1	2.23%
CCN(CC)C(=O)CSc1nc2ccccc2n1CC(=O)N1CCN(c2ccccc2OC)CC1	11.2%
CCOc1cccc(C(=O)Nc2cccnc2)c1	31% (active)
CCOc1ccccc1Oc1cn[nH]c1-c1ccc(OC)cc1O	80.9% (active)
O=S(=O)(c1cnccc1N1CCN(/N=C/c2ccc(Br)cc2)CC1)N1CCCCC1	49.6% (active)
O=C(c1cccc(F)c1)N1CCC(O)(c2cccnc2)CC1	1.27%
CCC(=O)Nc1cccc(NC(=O)c2cccnc2)c1	-2.1%
COC(=O)Cc1cc(=O)oc2c(C)c(O)ccc12	-6.64%
Cc1cc(=O)oc2ccc(OCC(=O)O)cc12	2.48%
COc1cccc(NC(=O)Cc2ccc(C)cc2)c1	24.4%
COc1cccc(NC(=O)C2CCCN2C(=O)OCc2ccccc2)c1 (configuration not stated)	32% (active)
CCC(=O)c1ccc(OCC(O)CN2CC(C)OC(C)C2)cc1 (configuration not stated)	2.21%
CC(C)c1ccc(NC(=O)CCN2C(=O)c3ccc([N+](=O)[O-])cc3C2=O)cc1	-0.5%
CC1CC2=C(CC1/C=N/NC(N)=S)C(C)(C)CCC2 (configuration not stated)	100% (active)
OC(COc1cccc2ccccc12)CN1CCN(c2ccccn2)CC1 (configuration not stated)	3.42%
CC(=O)OCc1cc2cc(C)ccc2[nH]c1=O	5.81%
COC(=O)c1c(NC(=O)c2cccs2)sc2c1CCCC2	3.23%
CCc1ccc(NC(=O)CSc2nc3ccccc3c(=O)n2CCN2CCOCC2)cc1	0%
COC(=O)c1ccc(Cc2ccccc2)o1	8.24%
COC(=O)c1ccccc1OCC(=O)N1CCN(c2ccc(Cl)cc2)CC1	5.12%
CS(=O)(=O)N1CCN(c2ccc(C(=O)NC3C4CC5CC(C4)CC3C5)cc2[N+](=O)[O-])CC1 (configuration not stated)	-5.58%
Nc1c(-c2ccc(F)cc2)cnc2ncnn12	15.1%

Compound	inhibition
N/C(=N\OC(=O)CCC1CCCCC1)c1ccccn1	13.9%
Cc1ccc(-c2nc3ccccc3[nH]2)cc1N	0.67%
CC12c3ccccc3C(c3ccccc31)C1C(=O)N(Cc3cccnc3)C(=O)C12 (configuration not stated)	2.75%
CNS(=O)(=O)c1cnccc1N1CCN(c2cccc(C)c2)CC1	-3.21%
O=C(CC(O)(C(F)(F)F)C(F)(F)F)Nc1ccc(Cl)c(Cl)c1	105% (active)
CN(Cc1nc2ccccc2c(=O)[nH]1)Cc1cc(=O)oc2ccc3ccccc3c12	39.3% (active)
CCOC(=O)N1CCN(c2c(NCCCN3CCCC(C)C3)c(=O)c2=O)CC1 (configuration not stated)	7.09%
CCCOc1cc(C)c(S(=O)(=O)n2nnc3ccccc32)cc1C	0.66%
Cc1ccccc1/[N+]([O-])=C/c1ccncc1	-1.29%
CCn1cc(C(=O)N2CCN(Cc3ccc4c(c3)OCO4)CC2)c2cc(OC)c(OC)cc2c1=O	-1.13%
COc1ccc(-c2cc(C(F)(F)F)nc(S(C)(=O)=O)n2)cc1OC	54.9% (active)
CS(=O)(=O)N(CC(=O)N1CCN(Cc2ccc3c(c2)OCO3)CC1)c1ccc2c(c1)OCO2	6.95%
Cn1cc(S(=O)(=O)N2CCN(c3ccc(F)cc3)CC2)c(=O)n(C)c1=O	-6.58%
CCCCC(=O)Nc1nc(C)c(-c2csc(Nc3ccc(Cl)cc3)n2)s1	32.9% (active)
CCCC(=O)Nc1ccc(Cl)c(NC(=O)c2ccc(Br)o2)c1	0.4%
Cc1cc(C(=O)Nc2ccccc2N2CCOCC2)c2ccccc2n1	-2.05%
CCNCc1cc2cc(C)ccc2[nH]c1=O	6.62%
O=C(COc1ccccc1F)NC1CC1	15.2%
COc1ccc(-c2ccc(Nc3ccc(S(=O)(=O)N4CCCC4)cc3)nn2)cc1OC	1.55%
Cc1cc(N/C=C\C(=O)c2ccc(Cl)c(Cl)c2)no1	-4.69%
Cc1cc(C)c2nc(NC(=O)C3CCCO3)sc2c1 (configuration not stated)	-4.03%
CCCc1ccc(OCC(=O)NNC(=S)NC(=O)c2ccco2)cc1	27.3%
O=C(CCS(=O)(=O)c1cccc2nsnc12)N1CCN(c2ccccc2F)CC1	6.04%
O=C(COc1ncnc2c(Cl)cc(Cl)cc12)N1CCN(S(=O)(=O)c2ccccc2)CC1	18.3%
CC(Oc1ccc2ccccc2c1)C(=O)NNC(=S)NC(=O)c1ccco1 (configuration not stated)	43% (active)

Compound	inhibition
CCCn1nc2cc(C(=O)NCc3ccccc3)ccc2c1OCC	2.26%
O=C(C1CCN(S(=O)(=O)c2cccs2)CC1)N1CCCCCC1	34.1% (active)
Cc1ccc(OCC(O)CN2CCN(CC(O)COc3ccc(C)cc3Cl)CC2)c(Cl)c1 (configuration not stated)	67.9% (active)
O=C1N=C2SCCN2/C1=C\c1c(Cl)cccc1Cl	-3.72%
Cc1cccc(C(=O)Nc2ccccc2-c2nnn(CC(=O)Nc3ccc4c(c3)OCCO4)n2)c1	-5.17%
O=C(O)C1CCCN(S(=O)(=O)c2cccc3cccnc23)C1 (configuration not stated)	-3.64%
O=C(O)CCN=C1CCc2ccccc2N1	2.24%
CC(CCc1ccccc1)NC(=O)c1ccc(Br)o1 (configuration not stated)	2.83%
O=C(c1ccc(Cl)cc1)c1ccc(OCC(O)CN2CCCCC2)cc1 (configuration not stated)	35.1% (active)
CC(=O)c1cc(NC(=O)c2ccccc2)c(=O)oc1/C=C/N(C)C	-1.13%
CC(=O)c1cccc(NC(=O)N2CCCC2C(=O)NCCc2ccccc2)c1 (configuration not stated)	20%
CCN(CC(=O)NC1CCS(=O)(=O)C1)c1nc(-c2cccnc2)nc2ccccc12 (configuration not stated)	3.37%
CN1CCN(c2ccc(NC(=O)COc3ccc(Cl)cc3Cl)cc2)CC1	0.47%
CCOc1cccc(NC(=O)C2CCCN(S(=O)(=O)c3ccc(OC)cc3)C2)c1 (configuration not stated)	-5.63%
Cn1c(Cn2nnc3ccccc32)nnc1SCC(=O)c1ccccc1F	11.5%
N#Cc1nc(COc2ccc(-c3ccccc3)cc2)oc1NCc1cccnc1	99.8% (active)
COc1cc(OC)c(NC(=O)c2ccc(Br)o2)cc1Cl	6.31%
O=C(CCC(=O)OCc1cccc(C(=O)Oc2ccccc2)c1)Nc1cccc2ccccc12	-3.63%
O=C(Nc1ccc2ccccc2c1)Nc1ccc2snnc2c1	96.1% (active)
CCOc1ccccc1NC(=O)Nc1cc(OC)ccc1OC	1.32%
COC(=O)C(NC(=O)c1ccc(OC)cc1)(Nc1ncc(S(=O)(=O)c2ccc([N+](=O)[O-])cc2)s1)C(F)(F)F (configuration not stated)	6.99%
N#Cc1nc(Cc2ccccc2)oc1NCCc1ccccc1	18.8%
